Experimental data from PubChem BioAssay AID1159580 (chemical genetic matrix, 2015).
Screen size: about 5,500 compounds; about 2,000 (36%) were called active. Another 18% or so got no clear call; they are omitted. No stated cut-off is given here; in the data, active means normalized growth mostly below about 0.91 (no sharp cut-off); inconclusive means no clear call, values can overlap the other calls; inactive means mostly above about 0.92. The list shows a part of the results.

Assay: chemical genetic growth profiling, strain panel (AID 1159580);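 further: tested at 20 µM; growth read once vehicle control cultures reached saturation at 30 °C; 1 = growth at the plate median or of vehicle wells; lower values mean less growth of the strain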
Conditions: S. cerevisiae deletion strains, growth OD

Measured: normalized growth

O=c1ccc2c(O)c3ccoc3cc2o1
inactive: locus YAL021C, strain ccr4, active compounds read low 0.992 | locus YAL026C, strain drs2, active compounds read low 0.974 | locus YAL030W, strain snc1, active compounds read low 0.989 | locus YBL061C, strain skt5, active compounds read low 0.982 | locus YBR009C, strain hhf1, active compounds read low 0.977 | locus YBR023C, strain chs3, active compounds read low 0.987 | locus YBR171W, strain sec66, active compounds read low 0.983 | locus YBR231C, strain swc5, active compounds read low 0.989 | locus YBR279W, strain paf1, active compounds read low 0.984 | locus YCL011C, strain gbp2, active compounds read low 0.989 | locus YCL016C, strain dcc1, active compounds read low 0.986 | locus YCL069W, strain vba3, active compounds read low 0.98 | locus YCR088W, strain abp1, active compounds read low 0.967 | locus YDL005C, strain med2, active compounds read low 0.986 | locus YDL040C, strain nat1, active compounds read low 0.99 | locus YDR001C, strain nth1, active compounds read low 0.977 | locus YDR069C, strain doa4, active compounds read low 0.986 | locus YDR137W, strain rgp1, active compounds read low 1.01 | locus YDR159W, strain sac3, active compounds read low 0.997 | locus YDR195W, strain ref2 0.957 | locus YDR297W, strain sur2, active compounds read low 0.987 | locus YDR334W, strain swr1, active compounds read low 0.947 | locus YDR335W, strain msn5, active compounds read low 0.994 | locus YDR392W, strain spt3, active compounds read low 0.98 | locus YEL003W, strain gim4, active compounds read low 0.984 | locus YEL037C, strain rad23, active compounds read low 0.984 | locus YEL061C, strain CIN8 (second series), active compounds read low 0.965 | locus YER015W, strain faa2, active compounds read low 0.993 | locus YER016W, strain bim1, active compounds read low 0.994 | locus YER111C, strain swi4, active compounds read low 0.995 | locus YER155C, strain BEM2 (second series), active compounds read low 0.997 | locus YFR010W, strain ubp6, active compounds read low 0.968 | locus YGL167C, strain pmr1, active compounds read low 0.986 | locus YGL173C, strain kem1, active compounds read low 0.992 | locus YGL227W, strain vid30, active compounds read low 0.981 | locus YGL240W, strain doc1, active compounds read low 0.99 | locus YGL253W, strain hxk2, active compounds read low 0.997 | locus YHR013C, strain ard1, active compounds read low 0.956 | locus YHR027C, strain rpn1, active compounds read low 0.998 | locus YHR030C, strain SLT2, active compounds read low 0.997 | locus YHR079C, strain IRE1, active compounds read low 0.985 | locus YHR142W, strain chs7, active compounds read low 0.975 | locus YJL092W, strain hpr5, active compounds read low 0.983 | locus YJL095W, strain BCK1 (second series), active compounds read low 0.972 | locus YJL095W, strain BCK1, active compounds read low 0.991 | locus YJL115W, strain asf1, active compounds read low 0.965 | locus YJL129C, strain trk1, active compounds read low 0.978 | locus YJL154C, strain vps35, active compounds read low 0.966 | locus YJL164C, strain tpk1, active compounds read low 0.992 | locus YJL166W, strain qcr8, active compounds read low 0.963 | locus YJL187C, strain SWE1, active compounds read low 0.988 | locus YJR066W, strain TOR1, active compounds read low 0.935 | locus YKL160W, strain elf1, active compounds read low 0.993 | locus YKR026C, strain gcn3, active compounds read low 0.986 | locus YKR091W, strain srl3, active compounds read low 0.984 | locus YLL001W, strain dnm1, active compounds read low 0.982 | locus YLL026W, active compounds read low 0.993 | locus YLL041C, strain sdh2, active compounds read low 0.981 | locus YLR027C, strain aat2, active compounds read low 0.976 | locus YLR113W, strain HOG1, active compounds read low 1 | locus YLR221C, strain rsa3, active compounds read low 0.984 | locus YLR258W, strain gsy2, active compounds read low 0.987 | locus YLR262C, strain YPT6 (second series), active compounds read low 1.01 | locus YLR320W, strain mms22, active compounds read low 1.01 | locus YLR342W, strain FKS1, active compounds read low 0.984 | locus YLR357W, strain rsc2, active compounds read low 0.975 | locus YLR370C, strain arc18, active compounds read low 0.984 | locus YLR384C, strain iki3, active compounds read low 0.992 | locus YML120C, strain ndi1, active compounds read low 0.97 | locus YMR058W, strain fet3, active compounds read low 0.98 | locus YMR125W, strain sto1, active compounds read low 0.983 | locus YMR129W, active compounds read low 0.976 | locus YMR205C, strain PFK2, active compounds read low 0.975 | locus YMR231W, strain pep5, active compounds read low 0.981 | locus YNL071W, strain lat1, active compounds read low 0.979 | locus YNL183C, strain NPR1, active compounds read low 0.944 | locus YNL209W, strain ssb2, active compounds read low 0.975 | locus YNL248C, strain rpa49, active compounds read low 0.941 | locus YNL322C, strain KRE1 (second series), active compounds read low 0.984 | locus YNR049C, strain mso1, active compounds read low 0.996 | locus YOR001W, strain rrp6, active compounds read low 0.975 | locus YOR070C, strain gyp1, active compounds read low 0.992 | locus YOR080W, strain dia2, active compounds read low 0.987 | locus YOR083W, strain WHI5, active compounds read low 0.989 | locus YOR106W, strain vam3, active compounds read low 0.977 | locus YOR231W, strain MKK1, active compounds read low 0.996 | locus YOR265W, strain rbl2, active compounds read low 0.973 | locus YOR270C, strain vph1, active compounds read low 0.904 | locus YOR290C, strain snf2, active compounds read low 0.991 | locus YPL051W, strain arl3, active compounds read low 1.01 | locus YPL078C, strain atp4, active compounds read low 0.974 | locus YPL106C, strain sse1, active compounds read low 0.978 | locus YPL240C, strain hsp82, active compounds read low 0.983 | locus YPL256C, strain CLN2, active compounds read low 0.978
